Screening results as filed in PubChem.
A selection follows.
aSyn 5UTR act: Activators via SNCA 5'UTR binding, MLPCN | alpha-synuclein 5'UTR reporter, activators screen | 300,000 tested, 7.1% active | activity score, % (tested at 7.5 µM), hits read low; in the data active = activity score below about -60%
Each line names hits and unclear results; the compound was inactive in the other large screens.

COc1ccccc1NC(=O)COc1ccc(CO)cc1Cl	aSyn 5UTR act -151.3
CC1N(C)c2cc(NC(=O)c3ccco3)ccc2C1(C)C (stereo not drawn)	aSyn 5UTR act -81
CSc1nc(/C=C2\C=Nc3ccccc32)c(O)n1C	aSyn 5UTR act -152
C#CCOCCOCCOCCNc1nc(N2CCN(C(=O)CCCCCCCCCCNC(=O)Cn3cc(C[C@@H](C)O)nn3)CC2)nc(N2CCN(C(=O)CCCCCCCCCCNC(=O)[C@H](CCCN=C(N)N)n3cc(C[C@@H](C)CC)nn3)CC2)n1	aSyn 5UTR act -85
CC(C)(C)C(=O)OCc1nc(-c2ccc3c(c2)OCCO3)cs1	aSyn 5UTR act -140.9
O=C(Nc1ccc2nc(-c3ccco3)[nH]c2c1)c1cccs1	aSyn 5UTR act -190
O=C(c1ccc(F)cc1)c1ccc(N2CCCC2)cc1	aSyn 5UTR act -147
Cc1ccc(S(=O)(=O)Nc2ccccc2CNc2ccccn2)cc1	aSyn 5UTR act -75.4
Cc1ccnc(SCC(=O)N2CCc3ccccc32)n1	aSyn 5UTR act -87.3
Cc1ccc2nc(-c3ccc(NC(=O)COCC(=O)O)cc3)sc2c1	aSyn 5UTR act -96
COC(=O)Nc1ccc(OCc2ccccc2)cc1	aSyn 5UTR act -111.5
O=Cc1c(N2CCN(c3ccccc3)CC2)nc2ccccn2c1=O	aSyn 5UTR act -86.3
CCOC(=O)c1ccc(NC(=S)N2CCC(O)CC2)cc1	aSyn 5UTR act -81
OC1c2cc(Br)ccc2N=C2CCCN21 (stereo not drawn)	aSyn 5UTR act -88
COc1cccc(NC(=O)/C=C/c2ccccc2[N+](=O)[O-])c1	aSyn 5UTR act -202.4
COc1ccc(NC(=O)/C(C#N)=C\c2cc(C)n(-c3ccc4c(c3)OCO4)c2C)cc1	aSyn 5UTR act -107.0
CC(=O)n1cc(N(C(=O)CCl)c2ccc(Cl)cc2)c2ccccc21	none
O=c1c(/C=C(\O)c2ccc(F)cc2)nc2ccccc2n1-c1ccccc1	aSyn 5UTR act -130.0
CNc1sc(C(=O)c2cccs2)c(N)c1-c1nc2ccccc2s1	aSyn 5UTR act -157.1
Cc1ccc(C(=O)COC(=O)c2cccs2)cc1	aSyn 5UTR act -114
Cn1c(C(=O)NCCc2c[nH]c3ccccc23)cc2sccc21	aSyn 5UTR act -237
CCc1ccc(-c2cc(C(=O)NCc3ccccn3)c3ccccc3n2)cc1	aSyn 5UTR act -227.0
CCN=C1S/C(=C\c2ccc(Sc3ccc(Cl)cc3)o2)C(=O)N1CC	none
S=C(NCCN1CCOCC1)N/N=C/c1c2ccccc2cc2ccccc12	aSyn 5UTR act -74
COc1ccc(-c2csc(N3CCSCC3)n2)cc1	aSyn 5UTR act -224.7
Cc1nn(C)cc1C(=O)NNC(=S)Nc1ccccc1	aSyn 5UTR act -110.3
CCCC(=O)Nc1ccc(NC(=O)c2ccccc2F)cn1	aSyn 5UTR act -90
CCOC(=O)C1=C(CSc2nc(-c3ccccc3)ccc2C#N)OC(N)=C(C#N)C1c1cccnc1 (stereo not drawn)	aSyn 5UTR act -84
CN(C)c1ccc(C2Nc3cccc4cccc(c34)N2)cc1	aSyn 5UTR act -94.1
CC(C)(C)c1ccc(NC(=O)CC2(C(F)(F)F)OCCO2)cc1	aSyn 5UTR act -112
CC(=O)c1cccc(NC(=O)c2cc(=O)c3ccccc3o2)c1	aSyn 5UTR act -62
CC(C)C[C@@H](CSc1ccc(Br)cc1)N1CCN(CC(C)C)CCC1=O	aSyn 5UTR act -148
CSc1ccccc1C(=O)Nc1nc2ccccc2c(=O)[nH]1	aSyn 5UTR act -122.3
COC(=O)c1ccc(NC(=S)Nc2ccccc2)cc1	aSyn 5UTR act -131.1
COc1ccc2cc(C(=O)/C=C/c3cc(OC)c(O)c(OC)c3)ccc2c1	aSyn 5UTR act -71
COc1ccc(-c2cn(-c3ccccc3)c(=S)[nH]2)cc1OC	aSyn 5UTR act -100.4
Cc1cccc(OCc2nc3ccccc3c(=O)n2N)c1	aSyn 5UTR act -71
CC(Oc1ccc(Cl)cc1Cl)c1nc(-c2ccc(NC(=O)c3ccco3)cc2)no1 (stereo not drawn)	aSyn 5UTR act -147
O/N=C/c1ccc2ccccc2n1	aSyn 5UTR act -78.8
Cc1nnc(SCc2nc3ccccc3s2)n1N	aSyn 5UTR act -145.1
C=CCN(CC=C)S(=O)(=O)c1ccc2nc(NC(=O)C3CCCO3)sc2c1 (stereo not drawn)	aSyn 5UTR act -89
CN1CCN(C(=S)c2ccc(-c3cccc(Cl)c3Cl)o2)CC1	aSyn 5UTR act -113
COc1ccc2cc3cc(C(=O)NCCN4CCc5ccccc5C4)sc3nc2c1	aSyn 5UTR act -209.1
Cn1c(=O)n(C)c2cc(S(=O)(=O)Nc3cc(Cl)ccc3O)ccc21	aSyn 5UTR act -71.5
COc1ccccc1Nc1nc(-c2cccs2)cs1	aSyn 5UTR act -254.2
COc1ccc(/C=C2\SC(=O)N(CCNC(=O)Cn3cnnn3)C2=O)cc1	aSyn 5UTR act -187
O=C(NC(=S)Nc1cccnc1)c1cc2ccccc2o1	aSyn 5UTR act -66.0
CCN(CC)C(=O)Oc1ccc2c(=O)c(-c3ccccc3)coc2c1	aSyn 5UTR act -90
ON=C1c2cc(OCCN3CCCCC3)ccc2-c2ccc(OCCN3CCCCC3)cc21	aSyn 5UTR act -188.8
COc1ccc(Nc2ncnc3c2oc2ccccc23)cc1	aSyn 5UTR act -160
CCCNc1ccc(C(=O)OCC)cc1[N+](=O)[O-]	aSyn 5UTR act -83
Cc1cc2sc3ccc(C#CC4(O)CCCCC4)cc3c(=O)c2cc1C	none
O=C(Nc1cccc(F)c1)Nc1ccc(Cl)cn1	aSyn 5UTR act -135
CN(c1nc(-c2ccc(Br)cc2)cs1)C1CCS(=O)(=O)C1 (stereo not drawn)	aSyn 5UTR act -111.9
Cc1cc(N)n(-c2cc(C)c3ccccc3n2)n1	aSyn 5UTR act -118
O=C(N/N=C/c1cccc(NC(=O)c2ccc(Cl)cc2)c1)c1cccc(O)c1	aSyn 5UTR act -68
CCCC(=O)Nc1ccc(-c2nc3cc(C)c(C)cc3o2)c(O)c1	aSyn 5UTR act -129
O=C(Nc1cccc(O)c1)c1ccc(NC(=O)c2cccs2)cc1	aSyn 5UTR act -68
COC(=O)c1ccc(N=NNc2ccc(C(=O)OC)cc2)cc1	aSyn 5UTR act -86
FC(F)Sc1ccc(Nc2ncnc3nc[nH]c23)cc1	aSyn 5UTR act -73.3
Nc1nc(-c2cc3ccccc3o2)cs1	aSyn 5UTR act -132
CCc1ccc(OCC(=O)Nc2ccncc2)c(Br)c1	aSyn 5UTR act -442
COc1ccc(NC(=O)CSc2nnc(-c3cccc(O)c3)o2)cc1	aSyn 5UTR act -110
COc1cccc(-c2nnc3sc(-c4ccccn4)nn23)c1	aSyn 5UTR act -103
Cc1csc(SCC(=O)Nc2nc(-c3ccccc3)cs2)n1	aSyn 5UTR act -80.3
Cc1ccc(CS(=O)(=O)c2ncc(Cl)c(C(=O)Nc3ccc(OC(F)F)cc3)n2)cc1	none
O=C(NCCc1cccs1)C1CC(c2ccccc2[N+](=O)[O-])=NO1 (stereo not drawn)	aSyn 5UTR act -92.9
COc1ccc(OC)c(N/C(C)=C/C(=O)c2ccccc2)c1	aSyn 5UTR act -113
COc1ccc(-c2nc(C3CCCCC3)no2)cc1OC	aSyn 5UTR act -162.2
COc1ccc(OC)c(NC(=O)/C=C/c2ccccc2[N+](=O)[O-])c1	aSyn 5UTR act -83.7
O=C1c2ccccc2C(=O)c2cc(NC(=O)C3CC3)ccc21	aSyn 5UTR act -161
COc1ccc(-c2cc(-c3ccc(C)cc3)n[nH]2)c(O)c1	aSyn 5UTR act -144
COC(=O)CNC(=O)C1(C)C=CCN1C(=O)c1ccccc1 (stereo not drawn)	aSyn 5UTR act -74
Cc1c(C(=O)NCc2ccccn2)oc2ccccc12	aSyn 5UTR act -138
CCCCS/C(N)=N/N=C/c1ccccc1O	aSyn 5UTR act -153
Cc1cc(C)c2c(N)c3ccccc3nc2n1	aSyn 5UTR act -622.7
CC1(c2ccc(NC(=O)c3ccccc3F)cc2)CC1(Cl)Cl (stereo not drawn)	aSyn 5UTR act -195
O=C(Nc1ccc(Cl)cc1F)c1cccc2ccccc12	aSyn 5UTR act -63
COc1ccc2cc(-c3cc(C(=O)O)c4ccccc4n3)ccc2c1	none
O=[N+]([O-])c1cc(/C=N/O)ccc1Oc1ccccc1Cl	aSyn 5UTR act -65
